Compounds with a hit are over-represented: about 0.93% of the library has one in this group of screens.
AGP1 TOR yeast = modulators of AGP1-GFP expression in yeast TOR pathway, primary screen, cell-based, multiplex flow cytometry, S. cerevisiae, MLPCN library | 3 h; GFP as percent of DMSO wells | GFP response vs DMSO, % at 10 µM | 320,000 compounds, 0.02% hits;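 active = GFP response relative to DMSO above a set limit, near screen average plus 3 SD, cut at about 150% in these data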;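 note: median GFP channel fluorescence of the gated AGP1 strain per well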
MEP2 TOR yeast = modulators of MEP2-GFP levels in yeast, primary screen, S. cerevisiae, multiplex flow cytometry, MLPCN library | S. cerevisiae MEP2-GFP strain, 3 h; 100% = DMSO control level | GFP response vs DMSO, % at 10 µM | 330,000 compounds, 0.51% hits;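 active = GFP response versus DMSO above a set limit, roughly screen mean plus 3 SD, cut at about 180% in these data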;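 note: median GFP fluorescence of the barcode-gated MEP2-GFP cells per well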
RPL19A TOR yeast = RPL19A-GFP expression modulators in yeast, primary screen, cell-based, S. cerevisiae, multiplex flow cytometry, MLPCN; percent response vs DMSO, % at 10 µM; 330,000 compounds, 0.3% hits; AID 2025, 2009; S. cerevisiae RPL19A-GFP strain, 3 h; hits give low values;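 active = percent response vs DMSO below 50%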;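 note: median channel GFP fluorescence of the barcoded RPL19A-GFP strain; lower means less RPL19A-GFP as with rapamycin TOR inhibition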
LAP4 TOR yeast = modulators of LAP4-GFP expression in yeast, primary screen, S. cerevisiae, multiplex flow cytometry, MLPCN library; GFP response vs DMSO, % at 10 µM; 3 h; median GFP as percent of DMSO wells; 320,000 compounds, 0.34% hits;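 active = GFP response vs DMSO above a set limit, about the screen mean plus 3 SD, cut at about 150% in these data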
CIT2-GFP yeast = modulators of CIT2-GFP expression in yeast, primary screen, S. cerevisiae, GFP fusion, multiplex flow cytometry, MLPCN library; AID 2029, 2009; 320,000 compounds, 0.065% hits; S. cerevisiae CIT2-GFP strain, 3 h; 100 means same as DMSO wells; GFP response vs DMSO, % at 10 µM;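 active = GFP response relative to DMSO above a set limit, near the screen mean plus 3 SD, cut at about 150% in these data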;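 note: ratio of well median GFP fluorescence to mean of DMSO wells on the plate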
LAP4-GFP pick2 = LAP4-GFP expression modulators in yeast, confirmation, cell-based, second cherry pick, flow cytometry; shares compounds with LAP4 TOR yeast; S. cerevisiae LAP4-GFP strain, 3 h; GFP response vs DMSO, % at 10 µM; 590 compounds, 20% hits;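 active = GFP signal as percent of the solvent control above about 150%, meaning raised reporter expression, limit read from the data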
MEP2-GFP pick2 = modulators of MEP2-GFP levels in yeast, confirmation, S. cerevisiae, flow cytometry GFP, second cherry picks | shares compounds with LAP4 TOR yeast | S. cerevisiae MEP2-GFP strain, 3 h | GFP response vs DMSO, % at 10 µM | 590 compounds, 10% hits | AID 2622, 2010;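 active = GFP signal above 150% of the solvent control wells, that is a rise of more than half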;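 note: median channel GFP fluorescence of all gated yeast cells per well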
RPL19A-GFP pick2 = RPL19A-GFP modulators in TOR pathway yeast, confirmation, cell-based, S. cerevisiae, flow cytometry, second cherry pick | S. cerevisiae RPL19A-GFP strain, 3 h; hits give low values; 100% means same as DMSO wells | 590 compounds, 3% hits | GFP response vs DMSO, % at 10 µM | AID 2623, 2010 | shares compounds with LAP4 TOR yeast;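 active = under 65% GFP response relative to DMSO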;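 note: median GFP channel fluorescence per well over the all cells gate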
CIT2-GFP pick2 = modulators of CIT2-GFP expression in yeast, confirmation, flow cytometry, second cherry pick, single plex | 590 compounds, 8% hits | S. cerevisiae CIT2-GFP strain, 3 h; DMSO control wells read 100% | GFP response vs DMSO, % at 10 µM | AID 2624, 2010 | shares compounds with LAP4 TOR yeast;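 active = GFP response vs DMSO above about 150%, limit read from the data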;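 note: median green fluorescence per well over all gated yeast cells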
AGP1-GFP pick2 = AGP1-GFP expression modulators, hit retest, confirmation, cell-based, flow cytometry, S. cerevisiae, cherry pick set 2. shares compounds with LAP4 TOR yeast. S. cerevisiae AGP1-GFP strain, 3 h. percent response vs DMSO, % at 10 µM. 590 tested, under 10 active. AID 2643, 2010;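 active = over 150 percent of DMSO response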;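 note: median GFP channel fluorescence over all cells without mother daughter split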
Yeast autofluor = compound autofluorescence in yeast s288c, dose response, artefact control for yeast TOR pathway GFP screen, s288c strain. shares compounds with LAP4 TOR yeast. S. cerevisiae s288c, 520 nm autofluorescence, flow cytometry, 3 h; hits give high values; zero means same as solvent-only cells. fluorescence change (kMESF span) at 33 µM. 610 tested, under 10 active;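 active = fluorescence span over the dose series, or activity score, above about 33, limit read from the data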
Numbers stand for hits; . = inactive; / = no result given.

SMILES | AGP1 TOR yeast | MEP2 TOR yeast | RPL19A TOR yeast | LAP4 TOR yeast | CIT2-GFP yeast | LAP4-GFP pick2 | MEP2-GFP pick2 | RPL19A-GFP pick2 | CIT2-GFP pick2 | AGP1-GFP pick2 | Yeast autofluor
CC(=O)/C=C1/C(=O)Nc2ccccc21 | . | . | . | . | . | / | / | / | / | / | /
COc1cccc(/C=C2\SC(=S)N(CCCC(=O)Nc3ccc(C(=O)O)cc3)C2=O)c1 | . | . | . | . | 173 | . | . | . | . | . | .
O=S(=O)(/N=C(\Sc1ccc(Cl)cc1)c1ccccc1)c1ccccc1 | . | . | . | 213.6 | . | / | / | / | / | / | .
Cc1cc(C)nc(Nc2n[nH]c(COc3ccccc3)n2)n1 | . | . | . | . | . | . | . | . | . | . | /
O=S(=O)(Nc1ccc2cn[nH]c2c1)c1cc(Br)ccc1Br | . | . | . | . | . | / | / | / | / | / | /
CC(=O)c1cn(S(=O)(=O)c2ccccc2)c2ccccc12 | . | . | . | . | . | / | / | / | / | / | /
O=c1oc2cc(Oc3c([N+](=O)[O-])cc(C(F)(F)F)cc3[N+](=O)[O-])ccc2c2c1CCCC2 | . | . | . | 294 | . | / | / | / | / | / | .
COc1cccc(/C=C2/SC(=S)N(CCCC(=O)Nc3ccc(O)cc3)C2=O)c1 | . | . | . | . | . | / | / | / | / | / | /
Cc1nnc(SCC(=O)NCc2ccco2)[nH]c1=O | . | . | . | . | . | / | / | / | / | / | /
CC(=O)/C(C#N)=C1\NC(=O)C(Cc2ccccc2C)S1 (configuration not stated) | . | . | . | . | . | / | / | / | / | / | /
CCN1/C(=C/C(C)=C/c2sc3ccccc3[n+]2CC)Sc2ccccc21 | . | . | . | 187.6 | . | / | / | / | / | / | .
O=C(NC(=S)Nc1ccc2oc(=O)ccc2c1)c1cccc(Cl)c1 | . | . | . | . | . | . | . | . | . | . | .
CCc1cccc(N(CC(=O)NC2CCCCC2)C(=O)c2csnn2)c1 | . | . | . | . | . | / | / | / | / | / | /
O=C(NC(=S)NNC(=O)c1cnccn1)c1ccc(Cl)cc1 | . | . | . | 181 | . | / | / | / | / | / | .
C[C@@H](NC(=O)[C@@H]1Cc2ccccc2CN1C(=O)OC(C)(C)C)C(=O)NCc1ccco1 | . | . | . | . | . | / | / | / | / | / | /
CCc1noc(C)c1C(=O)Nc1nc2c(F)cc(F)cc2s1 | . | . | . | 163.1 | . | . | . | . | . | . | /
COc1ccc(C(=O)CCS(=O)(=O)c2ccc(C)cc2)cc1 | . | . | . | . | . | / | / | / | / | / | /
Cc1nnc(NC(=O)c2oc3ccccc3c2C)s1 | . | . | . | . | . | / | / | / | / | / | /
Cn1c(Cl)cnc1C1CC(=O)c2cc(Cl)ccc2O1 (configuration not stated) | . | . | . | 210 | . | . | . | . | . | . | /
C#CCOCCOCCOCCNc1nc(N2CCN(C(=O)CCCCCCCCCCNC(=O)[C@H](CCCCN)n3cc(C)nn3)CC2)nc(N2CCN(C(=O)CCCCCCCCCCNC(=O)[C@@H]([C@H](C)CC)n3cc(CCCCCN)nn3)CC2)n1 | . | . | . | 153.4 | . | . | . | . | . | . | /
Cc1sc2ncnc(N/N=C/c3cccc(O)c3)c2c1C | . | . | . | . | . | / | / | / | / | / | /
Cc1cc(Cl)c(S(=O)(=O)N2CCN(c3ccccc3)CC2)cc1OCC(N)=O | . | . | . | . | . | / | / | / | / | / | /
Cc1ccc(C2=NN(S(C)(=O)=O)C(c3ccc4c(c3)OCO4)C2)cc1 (configuration not stated) | . | . | . | . | . | / | / | / | / | / | .
C[C@@]12C(=O)Nc3ccc(Cl)cc3C(=O)N1[C@H]1c3ccccc3OC[C@@H]1[C@@H]2c1ccccc1 | . | . | . | 156.9 | . | . | . | . | . | . | /
O=C1N=c2ccccc2=C1c1c(O)n(-c2cccc(F)c2)[nH]c1=O | . | . | . | 200.0 | . | . | . | . | . | . | /
SMILES | AGP1 TOR yeast | MEP2 TOR yeast | RPL19A TOR yeast | LAP4 TOR yeast | CIT2-GFP yeast | LAP4-GFP pick2 | MEP2-GFP pick2 | RPL19A-GFP pick2 | CIT2-GFP pick2 | AGP1-GFP pick2 | Yeast autofluor
O=c1[nH]c(-c2ccccn2)nc(C(F)(F)F)c1Br | . | . | . | 242 | . | / | / | / | / | / | .
COc1ccc2c(c1)CC/C(=C/c1cc(OC)c(OC)c(OC)c1)C2=O | . | . | . | . | . | / | / | / | / | / | /
CCOC(=O)COc1ccc2ccccc2c1/C=C/[N+](=O)[O-] | . | . | . | 230 | . | 293 | . | . | . | . | .
COc1ccc(NC(=O)CN(C)C(=O)C2(c3ccccc3)CCCC2)cc1 | . | . | . | 152 | . | . | . | . | . | . | /
CC(Oc1ccccc1)C(=O)Nc1nc(-c2ccncc2)cs1 (configuration not stated) | . | . | . | . | . | / | / | / | / | / | /
COc1ccc(C(=O)c2ccccc2)c(OCC(=O)NC2CC2)c1 | . | . | . | . | . | . | . | . | . | . | /
COCc1nc(-c2cc(OC)c(OC)c(OC)c2)no1 | . | 793 | 25 | . | . | . | . | . | . | . | /
C[C@@]12C(=O)OC(=O)[C@]1(C)C1CCC2O1 | . | . | . | 189 | . | 213 | . | . | . | . | .
Cc1cccnc1Nc1nc(-c2ccccn2)cs1 | . | . | . | . | . | 165.3 | 155.5 | . | . | . | .
COC(=O)c1c(C)noc1-c1snnc1C | . | . | . | . | . | / | / | / | / | / | /
Cc1ccccc1OCC(=O)N1CCCc2ccccc21 | . | . | . | . | . | / | / | / | / | / | /

Bioassay records from PubChem BioAssay.
